We go through five compounds from PubChem BioAssay.

Records with an inconclusive call do not appear. Activity calls are given as the source filed them.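 How the source made its calls, unless noted: active means percent response above a set limit, the screen-wide mean plus 3 SD (cut at about 130% in these data); inactive means the rest.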

Test [1] is described as follows: rapamycin-like changes in RPL19A-GFP expression – cell-based, S. cerevisiae, multiplex flow cytometry, primary screen (AID 1862; in the data active means percent of DMSO control GFP below about 86%;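 further: lower values mimic rapamycin by blocking the RPL19A rise seen in DMSO cells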). The note with it: S. cerevisiae RPL19A-GFP strain, flow cytometry fluorescence, 3 h; at 10 µM; stronger effect = lower value. (Flow cytometry measures light scatter and fluorescence of single cells or particles in a stream.)
Test [2] in a line: TOR pathway GLN3 branch reporter MEP2-GFP changes – S. cerevisiae, multiplex flow cytometry, primary screen (AID 1867;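 active means GFP response, as percent of the DMSO control, above the screen-wide mean plus 3 SD, about 139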;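 further: median GFP channel fluorescence of barcode-gated MEP2-GFP cells measured by flow cytometry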). Conditions: S. cerevisiae MEP2-GFP strain, 3 h, at 10 µM, stronger effect = higher value, 100% means same as DMSO wells.
A short description of test [3]: TOR pathway RTG branch CIT2 reporter changes – S. cerevisiae, GFP fusion, multiplex flow cytometry, primary screen (AID 1870).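 Further: barcoded CIT2-GFP strain pooled with four other GFP strains with rapamycin as positive control; median GFP fluorescence per well over plate mean of DMSO wells so 100% = DMSO.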 Conditions: S. cerevisiae CIT2-GFP expression, 3 h, at 10 µM, stronger effect = higher value.
Test [4] in a line: TOR pathway LAP4-GFP level changes – S. cerevisiae, multiplex flow cytometry, primary screen (AID 1873;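 active means GFP signal, as percent of the solvent control, above the screen mean plus 3 SD, about 149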). Conditions: S. cerevisiae LAP4-GFP expression, 3 h, at 10 µM, stronger effect = higher value.
Test [5] in a line: yeast AGP1-GFP level changes, GLN3 branch – cell-based, multiplex flow cytometry, S. cerevisiae, primary screen (AID 1887;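 active means GFP signal above the screen-wide mean plus 3 SD, that is over about 124.5% of the solvent control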;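 further: AGP1-GFP fusion strain of S. cerevisiae within a five-strain barcoded multiplex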). Conditions: 3 h, at 10 µM, stronger effect = higher value.
Test [6] is described as follows: reduced mouse 2C T cell binding to pMHC/ICAM-1 vesicles – MLPCN validation set, flow cytometry, LFA-1/ICAM-1 modulator project, pilot screen (AID 2523;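 active means response below a set limit, under 55% cells CD8-positive and vesicle-bound, and CD8 cells' 90th-percentile brightness under 279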;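 on vesicle binding response: mean PE anti-B7-1 fluorescence of CD8+ cells relative to row control; 100% = QL9-loaded vesicles with DMSO vehicle in the same plate row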). The note with it: 2C mouse CD8+ T cells, at 7 µM, stronger effect = lower value; double positive events: measured here: CD8+/vesicle+ event percentage.
Test [7] deals with Integrin beta-1 (Homo sapiens) + Integrin alpha-4 (Homo sapiens) (UniProt P13612+P05556). The test is described as follows: alpha4beta1 integrin LIBS antibody binding reduction – U937 cells, HUTS-21 mAb, flow cytometry, validation set, VLA-4 allosteric modulator project, pilot screen (AID 2674;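 active means inhibition above 50%, about 3 SD of the validation set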;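 further: antibody binding induced by the VLA-4 ligand LDV present at three times its Kd; 0% = LDV ligand with antibody and no compound and 100% = antibody without LDV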). The note with it: HUTS-21 LIBS mAb binding, at 6.7 µM, stronger effect = higher value, binding induced by LDV ligand.
Chain of Integrin beta-1 (Homo sapiens) + Integrin alpha-4 (Homo sapiens) (P05556 whole entry, looked up): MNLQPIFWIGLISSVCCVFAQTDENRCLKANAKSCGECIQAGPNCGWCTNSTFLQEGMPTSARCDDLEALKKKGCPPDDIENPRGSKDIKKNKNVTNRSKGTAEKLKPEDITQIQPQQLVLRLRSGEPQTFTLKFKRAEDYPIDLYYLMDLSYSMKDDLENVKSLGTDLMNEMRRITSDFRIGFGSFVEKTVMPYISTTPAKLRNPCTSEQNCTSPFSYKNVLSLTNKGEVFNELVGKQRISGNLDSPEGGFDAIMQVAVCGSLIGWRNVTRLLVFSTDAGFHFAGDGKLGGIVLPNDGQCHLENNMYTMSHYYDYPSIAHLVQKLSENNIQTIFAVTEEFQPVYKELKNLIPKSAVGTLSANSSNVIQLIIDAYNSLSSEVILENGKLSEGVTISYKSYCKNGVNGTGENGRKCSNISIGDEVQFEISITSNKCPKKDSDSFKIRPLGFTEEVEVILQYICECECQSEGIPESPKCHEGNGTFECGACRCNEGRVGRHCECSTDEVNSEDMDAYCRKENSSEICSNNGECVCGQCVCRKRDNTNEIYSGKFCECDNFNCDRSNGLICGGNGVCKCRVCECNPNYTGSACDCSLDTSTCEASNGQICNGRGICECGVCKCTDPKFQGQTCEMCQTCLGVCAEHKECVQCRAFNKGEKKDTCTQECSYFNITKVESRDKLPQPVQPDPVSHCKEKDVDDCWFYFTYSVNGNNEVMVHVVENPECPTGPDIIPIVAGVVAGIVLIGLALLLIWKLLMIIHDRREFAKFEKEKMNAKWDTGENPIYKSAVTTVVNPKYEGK
Chain of Integrin beta-1 (Homo sapiens) + Integrin alpha-4 (Homo sapiens) (P13612 whole entry, looked up): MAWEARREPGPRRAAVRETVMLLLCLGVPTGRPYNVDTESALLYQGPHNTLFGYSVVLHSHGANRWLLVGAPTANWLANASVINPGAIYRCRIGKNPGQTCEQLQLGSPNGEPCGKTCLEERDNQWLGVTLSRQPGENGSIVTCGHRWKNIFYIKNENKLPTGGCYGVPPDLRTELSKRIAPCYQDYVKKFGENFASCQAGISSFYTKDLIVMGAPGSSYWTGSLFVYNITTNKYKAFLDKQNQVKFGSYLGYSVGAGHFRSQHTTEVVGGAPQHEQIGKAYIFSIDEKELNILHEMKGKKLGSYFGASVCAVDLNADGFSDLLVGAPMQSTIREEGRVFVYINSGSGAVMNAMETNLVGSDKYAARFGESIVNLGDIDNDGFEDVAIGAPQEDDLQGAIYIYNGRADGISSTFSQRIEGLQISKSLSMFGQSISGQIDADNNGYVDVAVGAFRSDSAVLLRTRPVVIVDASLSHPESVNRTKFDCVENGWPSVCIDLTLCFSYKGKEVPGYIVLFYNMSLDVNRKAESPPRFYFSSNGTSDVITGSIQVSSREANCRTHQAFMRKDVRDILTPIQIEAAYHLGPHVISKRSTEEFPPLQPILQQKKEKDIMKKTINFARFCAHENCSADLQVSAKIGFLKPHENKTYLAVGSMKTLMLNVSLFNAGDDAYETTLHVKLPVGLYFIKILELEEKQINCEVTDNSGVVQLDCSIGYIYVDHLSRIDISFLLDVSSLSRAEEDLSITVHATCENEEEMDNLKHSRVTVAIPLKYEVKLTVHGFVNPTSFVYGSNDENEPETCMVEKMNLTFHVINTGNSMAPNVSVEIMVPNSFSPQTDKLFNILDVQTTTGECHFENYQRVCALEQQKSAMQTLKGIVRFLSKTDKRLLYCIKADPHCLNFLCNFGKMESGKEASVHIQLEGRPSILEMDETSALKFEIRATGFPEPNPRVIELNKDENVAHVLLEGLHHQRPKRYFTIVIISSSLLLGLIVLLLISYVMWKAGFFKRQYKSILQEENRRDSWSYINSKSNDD

Test [8] in a line: calorie-restriction mimetic ROS inhibitors, yeast – validation compound set, pilot screen (AID 2706;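 active means superoxide response below 65% of plate, a cut near 3 SD across the whole screen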;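 further: yeast exposed to compound for one week at 30 degrees C before staining; 100% = mean of all compound wells on the same plate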). The note with it: S. cerevisiae aging, superoxide DHE fluorescence; at 10 µM; stronger effect = lower value.
Test [9] deals with Beta-adrenergic receptor kinase 1 (Homo sapiens) (UniProt P25098). Briefly: GRK2 binders displacing RNA aptamer, biochemical, validation, human GRK2, bead flow cytometry (AID 488806;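 active means aptamer binding inhibition above 30%, about 3 SD of noise from non-fluorescent compounds; inactive means inhibition at or below 30%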). The note with it: bead-bound GRK2, FAM-aptamer displacement, at 10 µM, stronger effect = higher value.
Chain of Beta-adrenergic receptor kinase 1 (Homo sapiens) (P25098 whole entry, looked up): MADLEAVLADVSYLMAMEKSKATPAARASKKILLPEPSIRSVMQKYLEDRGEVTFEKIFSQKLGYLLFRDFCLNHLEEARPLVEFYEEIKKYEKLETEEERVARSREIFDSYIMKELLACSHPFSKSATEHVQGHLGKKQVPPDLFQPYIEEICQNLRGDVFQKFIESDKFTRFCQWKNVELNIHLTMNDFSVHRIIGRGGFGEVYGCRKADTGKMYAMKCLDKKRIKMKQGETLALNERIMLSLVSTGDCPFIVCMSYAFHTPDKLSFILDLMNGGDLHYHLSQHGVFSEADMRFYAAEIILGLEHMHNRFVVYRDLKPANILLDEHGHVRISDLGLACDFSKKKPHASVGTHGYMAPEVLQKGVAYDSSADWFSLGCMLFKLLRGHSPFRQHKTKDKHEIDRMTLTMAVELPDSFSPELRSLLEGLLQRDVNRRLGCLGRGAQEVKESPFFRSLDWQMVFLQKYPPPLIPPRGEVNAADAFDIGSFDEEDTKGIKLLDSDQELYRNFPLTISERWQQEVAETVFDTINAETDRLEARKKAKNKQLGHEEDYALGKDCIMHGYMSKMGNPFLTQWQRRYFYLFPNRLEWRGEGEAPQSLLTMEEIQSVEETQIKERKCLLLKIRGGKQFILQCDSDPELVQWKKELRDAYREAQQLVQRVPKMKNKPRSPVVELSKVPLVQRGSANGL
Test [10] addresses Beta-2 adrenergic receptor (Homo sapiens) (UniProt P07550). Briefly: agonist-induced loss of surface beta2AR – cell-based, FAP fluorogen, flow cytometry, validation set, pilot screen (AID 504459;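 active means percent response above 42, roughly 3 SD of non-fluorescent test compounds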;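 further: agonist-driven loss of surface beta2AR via internalization measured by FAP dye flow cytometry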). Conditions: Am2.2-beta2AR cells, at 10 µM, stronger effect = higher value.
The target of test [11] is AP-2 complex subunit beta (Homo sapiens) (UniProt P63010). The test is described as follows: beta-arrestin/AP2 interaction blockers – biochemical, validation set, GST-AP2 beads, flow cytometry, pilot screen (AID 504541;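 active means inhibition above 54%, about 3 SD of non-fluorescent compounds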;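 further: AP2 carries R879A mutation and is captured from E. coli lysate; bead-bound FITC arrestin peptide fluorescence measuring arrestin peptide binding to AP2; 0% = DMSO wells and 100% = excess unlabeled arrestin peptide control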). Conditions: FITC arrestin peptide, at 10 µM, stronger effect = higher value, AP2 beta2 appendage fragment, R879A mutant.
Chain of AP-2 complex subunit beta (Homo sapiens) (P63010 whole entry, looked up, the tested form may be a part, one chain of several): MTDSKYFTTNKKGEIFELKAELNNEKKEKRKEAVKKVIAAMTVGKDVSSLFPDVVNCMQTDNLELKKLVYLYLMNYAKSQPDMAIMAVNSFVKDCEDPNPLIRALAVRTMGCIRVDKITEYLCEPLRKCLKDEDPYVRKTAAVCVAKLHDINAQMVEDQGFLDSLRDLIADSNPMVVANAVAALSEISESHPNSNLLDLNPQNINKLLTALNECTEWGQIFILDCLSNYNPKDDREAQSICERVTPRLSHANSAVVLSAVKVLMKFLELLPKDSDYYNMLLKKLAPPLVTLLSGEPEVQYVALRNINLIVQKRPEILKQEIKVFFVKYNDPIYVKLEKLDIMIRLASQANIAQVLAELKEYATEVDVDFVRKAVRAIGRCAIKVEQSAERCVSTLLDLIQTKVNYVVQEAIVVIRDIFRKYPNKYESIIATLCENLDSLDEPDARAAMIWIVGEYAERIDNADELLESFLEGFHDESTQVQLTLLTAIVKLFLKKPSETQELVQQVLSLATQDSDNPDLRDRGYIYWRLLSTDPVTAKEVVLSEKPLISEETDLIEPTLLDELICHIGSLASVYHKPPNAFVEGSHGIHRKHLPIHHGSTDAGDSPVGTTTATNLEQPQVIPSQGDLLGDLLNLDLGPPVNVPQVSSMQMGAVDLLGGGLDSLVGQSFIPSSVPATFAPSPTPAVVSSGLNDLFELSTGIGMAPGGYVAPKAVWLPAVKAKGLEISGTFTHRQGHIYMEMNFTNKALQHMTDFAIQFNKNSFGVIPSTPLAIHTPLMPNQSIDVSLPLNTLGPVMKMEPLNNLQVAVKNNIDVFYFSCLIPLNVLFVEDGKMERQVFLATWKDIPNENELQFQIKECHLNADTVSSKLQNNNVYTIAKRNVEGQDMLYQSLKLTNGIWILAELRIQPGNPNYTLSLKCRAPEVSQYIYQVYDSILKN
The nature of test [12]: cytosolic pH regulators acting via V-ATPase – S. cerevisiae, pHLuorin, HTS validation (AID 504600; in the data active means response above about 15%;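 further: plate controls were DMSO for no effect and reference compound for full effect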). Conditions: V-ATPase proton transport, at 10 µM, stronger effect = higher value.
Test [13] has as its system anti-desmoglein-3 scFv antibody binding to human DSG3. Briefly: blockers of pathogenic pemphigus antibody–desmoglein-3 binding – biochemical, validation compound set, bead-based, flow cytometry, pilot screen (AID 588368;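 active means binding below the plate cutoff, the plate median minus 3 SD, with a reading above zero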;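 further: signal is the median channel fluorescence of bead-bound GFP antibody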). Conditions: Protein G beads, DSG3-Fc, scFv-GFP binding, at 10 µM, stronger effect = lower value.
Test [14] can be described thus: Nile Red efflux blockade in pump-expressing yeast – validation compound set, multiplex, phenotypic, pilot screen (AID 588506;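 active means efflux inhibition above 0.42, the validation set average plus 4 SD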;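 further: Nile Red retained in cells so higher fluorescence means more efflux inhibition; 0 = negative control wells and 1 = enniatin B 25 µM full block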). The note with it: S. cerevisiae pump-expressing triplex, Nile Red efflux flow cytometry; at 10 µM; stronger effect = higher value; the pumps come from Candida albicans.
Test [15] addresses ATP-binding cassette sub-family B member 6 (Homo sapiens) (UniProt Q9NP58). Briefly: blockers of ABCB6-driven porphyrin uptake – K562-ABCB6 cells, flow cytometry, validation set, pilot screen (AID 588550;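 active means inhibition above the screen-wide mean plus 3 SD, about 51%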;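 further: 0% = DMSO wells and 100% = benzethonium chloride 70 µM positive control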). Conditions: K562-ABCB6 porphyrin accumulation, 1 h, at 10 µM, stronger effect = higher value.
A short description of test [16]: AML differentiation inducers, ER-HoxA9 marrow cells – cell-based, GFP/MAC1 double positive, flow cytometry, validation set, primary screen (AID 588685;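 active means differentiation response of at least 50%, scaled between solvent and reference control, from cells with both markers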;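 further: compound exposure lasts four days before antibody staining and flow analysis; 0% = DMSO wells and 100% = 5 µM fulvestrant positive control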). Conditions: stronger effect = higher value, normalized: vehicle 0, fulvestrant 100.

Chain of Beta-2 adrenergic receptor (Homo sapiens) (P07550 whole entry, looked up): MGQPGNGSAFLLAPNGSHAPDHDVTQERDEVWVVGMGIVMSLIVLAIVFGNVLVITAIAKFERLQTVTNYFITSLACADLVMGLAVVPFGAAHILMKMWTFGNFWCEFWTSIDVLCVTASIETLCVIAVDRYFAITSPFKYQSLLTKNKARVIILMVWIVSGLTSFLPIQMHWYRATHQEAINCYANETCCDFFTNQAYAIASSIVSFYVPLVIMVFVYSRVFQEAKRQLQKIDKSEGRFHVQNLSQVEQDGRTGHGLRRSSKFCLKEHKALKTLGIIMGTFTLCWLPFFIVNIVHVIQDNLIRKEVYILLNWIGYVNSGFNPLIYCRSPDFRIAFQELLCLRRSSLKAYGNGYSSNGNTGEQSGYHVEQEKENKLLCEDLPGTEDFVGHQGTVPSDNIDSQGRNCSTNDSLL
Chain of ATP-binding cassette sub-family B member 6 (Homo sapiens) (Q9NP58 whole entry, looked up): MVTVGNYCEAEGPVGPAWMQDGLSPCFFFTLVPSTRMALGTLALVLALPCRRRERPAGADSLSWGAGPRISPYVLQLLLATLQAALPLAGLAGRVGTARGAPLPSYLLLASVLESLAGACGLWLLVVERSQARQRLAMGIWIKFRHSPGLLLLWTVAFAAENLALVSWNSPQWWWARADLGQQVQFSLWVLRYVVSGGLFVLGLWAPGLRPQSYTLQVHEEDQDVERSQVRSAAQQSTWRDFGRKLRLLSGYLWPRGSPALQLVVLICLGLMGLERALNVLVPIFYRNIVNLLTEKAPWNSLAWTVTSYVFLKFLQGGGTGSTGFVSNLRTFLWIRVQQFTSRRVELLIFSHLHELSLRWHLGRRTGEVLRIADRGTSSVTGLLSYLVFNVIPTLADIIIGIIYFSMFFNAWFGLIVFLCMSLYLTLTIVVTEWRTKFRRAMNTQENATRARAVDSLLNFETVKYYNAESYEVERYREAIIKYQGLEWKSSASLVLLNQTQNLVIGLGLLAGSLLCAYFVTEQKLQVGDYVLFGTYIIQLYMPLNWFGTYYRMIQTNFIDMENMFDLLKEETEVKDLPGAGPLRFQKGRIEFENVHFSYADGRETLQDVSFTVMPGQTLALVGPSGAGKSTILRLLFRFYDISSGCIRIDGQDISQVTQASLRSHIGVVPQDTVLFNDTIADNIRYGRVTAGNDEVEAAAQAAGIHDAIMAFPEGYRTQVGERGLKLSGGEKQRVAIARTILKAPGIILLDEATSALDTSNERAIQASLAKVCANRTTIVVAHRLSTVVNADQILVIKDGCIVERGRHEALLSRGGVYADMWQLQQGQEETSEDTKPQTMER

As for `CC(C[N+](C)(C)C)OC(N)=O` (stereo not given), the percent of DMSO control GFP in test [1] is 100% (inactive). For the same compound, the GFP response vs DMSO in test [2] is 98.6% (inactive); in test [4] it was 104% (inactive). Further, in [3], the percent response of DMSO control is 89.9% (inactive). In addition, the GFP response, % of DMSO in test [5] was 110% (inactive). Besides, the double positive events in [6] stood at 66.5%. The vesicle binding response in [6] is 164% (inactive). In addition, the inhibition (as a rule, the drop in the measured response relative to a control, in per cent) in test [7] was 11.7% (inactive); in [11], -15.8% (inactive); in test [15], 12% (inactive). In addition, the superoxide response (% of plate) in [8] was 96.5% (inactive). In test [9], the aptamer binding inhibition is 2% (inactive). The figures for the response in test [10] and in [12] were -16.4% (inactive) and 0.77% (inactive), respectively. Besides, the binding (% of control) in test [13] is 103% (inactive). Moreover, the efflux inhibition (fraction of control) in test [14] was 0.08 (inactive). Moreover, in test [16], the differentiation response was 0% (inactive).

On to `Cn1c(=O)[nH]c(=O)c2c1nc(NCc1ccco1)n2CCCc1ccccc1`, for which the percent of DMSO control GFP in test [1] was 101% (inactive). The GFP response vs DMSO is 101% (inactive) in [2] and 90.1% (inactive) in test [4]. Further, the percent response of DMSO control in [3] was 100% (inactive). The GFP response, % of DMSO in test [5] was 105% (inactive). In addition, in [6], the double positive events stood at 62.6%. Moreover, in test [6], the vesicle binding response was 36.6% (inactive). The figures for the inhibition in test [7], in test [11] and in test [15] were -2.53% (inactive), 9.94% (inactive) and -1% (inactive), respectively. Moreover, in test [8], the superoxide response (% of plate) is 103% (inactive). Besides, the aptamer binding inhibition in test [9] was 5% (inactive). In addition, the results for the response in [10] and in test [12] were -5.62% (inactive) and 0.19% (inactive), respectively. For the same compound, the binding (% of control) in test [13] is 97.2% (inactive). The efflux inhibition (fraction of control) in test [14] is -0.07 (inactive). The differentiation response in test [16] was -3.67% (inactive).

Regarding `CC(=O)[C@@]1(O)CC[C@H]2[C@@H]3C[C@H](C)C4=CC(=O)C=C[C@]4(C)[C@@]3(F)[C@@H](O)C[C@@]21C`, in test [1], the percent of DMSO control GFP was 102% (inactive). The values for the GFP response vs DMSO in test [2] and in test [4] were 134% (inactive) and 93% (inactive), respectively. Moreover, the percent response of DMSO control in test [3] is 110% (inactive). Moreover, the GFP response, % of DMSO in test [5] is 95.2% (inactive). The same compound returned a double positive events in test [6] of 63.3%. Besides, the vesicle binding response in test [6] was 157% (inactive). Moreover, the inhibition in [7] is 2.58% (inactive); in [11] it was 32.1% (inactive); in test [15], 9% (inactive). Further, the superoxide response (% of plate) in test [8] is 99.4% (inactive). In addition, the aptamer binding inhibition in test [9] was 5% (inactive). Further, the response was -0.53% (inactive) in [10] and -3.11% (inactive) in test [12]. Further, in test [13], the binding (% of control) is 101% (inactive). Besides, the efflux inhibition (fraction of control) in test [14] is -0.35 (inactive). Besides, the differentiation response in [16] was 9.83% (inactive).

Turning to `COc1cc2c(cc1NCc1ccc3c(c1)OCO3)oc1ccccc12`, the percent of DMSO control GFP in test [1] is 99.6% (inactive). Moreover, the values for the GFP response vs DMSO in test [2] and in test [4] were 133% (inactive) and 88% (inactive), respectively. Besides, the percent response of DMSO control in [3] is 112% (inactive). Moreover, in test [5], the GFP response, % of DMSO is 89.4% (inactive). This compound also yielded a double positive events in test [6] of 64%. Moreover, in test [6], the vesicle binding response was 167% (inactive). The inhibition in test [7] was 1.61% (inactive); in test [11], 47.4% (inactive); in [15], 0% (inactive). The superoxide response (% of plate) in test [8] was 99.1% (inactive). In test [9], the aptamer binding inhibition is 0% (inactive). Also, the results for the response in test [10] and in test [12] were 4.3% (inactive) and 8.06% (inactive), respectively. In test [13], the binding (% of control) is 103% (inactive). Also, in test [14], the efflux inhibition (fraction of control) is 0.37 (inactive). Further, in test [16], the differentiation response is 8.19% (inactive).

In the case of `Cc1ccccc1C(=O)NNc1ncnc2c1cnn2C`, in test [1], the percent of DMSO control GFP is 104% (inactive). Further, the GFP response vs DMSO in test [2] and in test [4] was 103% (inactive) throughout. The percent response of DMSO control in test [3] was 91.2% (inactive). In addition, the GFP response, % of DMSO in [5] is 112% (inactive). For the same compound, the double positive events in [6] was determined as 64.9%. The vesicle binding response in [6] was 146% (inactive). Further, the inhibition in test [7] is 3.99% (inactive); in [11], 15.7% (inactive); in test [15], -17% (inactive). Further, in test [8], the superoxide response (% of plate) is 104% (inactive). In addition, the aptamer binding inhibition in test [9] was -2% (inactive). Moreover, the response is -18.4% (inactive) in [10] and -4.35% (inactive) in test [12]. Also, the binding (% of control) in test [13] was 107% (inactive). The efflux inhibition (fraction of control) in test [14] was 0.08 (inactive). The differentiation response in [16] was 6.83% (inactive).
